# From PubChem BioAssay
# An excerpt weighted towards active compounds, which were near 2.4% of everything screened.
# D2 ag-1: Beta-Arrestin HTS for Positive Allosteric Modulators of the Human D2 Dopamine Receptor: Agonists; activation, % (concentration not given with the values); D(2) dopamine receptor (Homo sapiens), P14416; DiscoveRx PathHunter D2 beta-arrestin, luminescence, 90 min; 100% = 57 uM dopamine signal; AID 624465, 2012; hit rate 0.084% among 360,000; in the data active means activation above about 40%; inconclusive means between about 15% and that limit
# Target sequence (P14416 whole entry, looked up): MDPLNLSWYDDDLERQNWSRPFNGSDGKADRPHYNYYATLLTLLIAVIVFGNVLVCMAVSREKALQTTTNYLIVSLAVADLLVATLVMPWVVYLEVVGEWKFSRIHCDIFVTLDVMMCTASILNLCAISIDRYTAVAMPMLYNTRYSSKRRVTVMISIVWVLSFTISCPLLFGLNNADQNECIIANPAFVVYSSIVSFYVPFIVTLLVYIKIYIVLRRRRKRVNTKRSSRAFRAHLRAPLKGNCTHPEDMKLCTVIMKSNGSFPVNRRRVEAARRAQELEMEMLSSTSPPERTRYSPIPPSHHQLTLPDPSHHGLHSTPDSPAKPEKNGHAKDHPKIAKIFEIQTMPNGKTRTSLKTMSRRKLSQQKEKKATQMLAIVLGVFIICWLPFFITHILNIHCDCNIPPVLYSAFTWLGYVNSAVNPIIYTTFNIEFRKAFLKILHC
#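 DiscoveRx PathHunter D2 beta-arrestin cells (2,100/well) attached overnight, then compound-stimulated 90 min at 37 C in HBSS/10 mM HEPES/0.1% Tween-20 buffer; beta-galactosidase complementation read by luminescence after 1 h at ambient temperature. Dopamine 57 uM final (EC100) as control.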
# D2 antag: HTS Assay for Allosteric Antagonists of the Human D2 Dopamine Receptor: Primary Screen for Antagonists. inhibition, % at 10 µM. HEK293 TREx D2 cells, calcium flux, dopamine EC80. D(2) dopamine receptor (Homo sapiens), P14416. AID 485344, 2010. hit rate 2% among 340,000; in the data active means inhibition above about 30%; inactive means below that, where a call was filed; further: 0% is about no effect
#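 Overnight-induced (tetracycline, 30 C) HEK293 T-REx cells carrying force-coupled D2 receive a no-wash calcium dye, then compound, then EC80 dopamine at 180 s; signals are read kinetically throughout.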
# D2 ag-2: HTS Assay for Allosteric Agonists of the Human D2 Dopamine Receptor: Primary Screen for Agonists; AID 485358, 2010; D(2) dopamine receptor (Homo sapiens), P14416; activation, % at 2 µM; HEK293 T-REx D2 cells, calcium flux agonist mode; hit rate 0.53% among 340,000;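 active means activation over 3 SD above normal in the single-dose calcium agonist read, cut at about 30% in these data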; further: 0% is about no effect
#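 In this primary screen, compounds producing a positive calcium signal within 180 s of addition to tetracycline-induced, force-coupled HEK293 Trex D2 cells are flagged; cells are dye-loaded with a no-wash calcium kit beforehand.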
# D2 PAM-1: HTS Assay for Positive Allosteric Modulators of the Human D2 Dopamine Receptor: Primary Screen for Potentiators; HEK293 T-REx D2, calcium flux, EC20 dopamine potentiation; potentiation, % at 10 µM; hit rate 0.34% among 340,000;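 active means potentiation over 3 SD above the plate norm, cut at about 30% in these data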; further: 0% is about no effect
#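 Using a no-wash calcium dye in inducible, force-coupled HEK293 Trex cells expressing D2, we tracked fluorescence each second for 180 s after compound, then for 180 s after EC20 dopamine to detect augmented signalling.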
# D2 PAM-2: Beta-Arrestin HTS for Positive Allosteric Modulators of the Human D2 Dopamine Receptor: Potentiators. hit rate 0.23% among 360,000. potentiation, % (concentration not given with the values). DiscoveRx D2 beta-arrestin cells, luminescence, 90 min; 100% = 57 uM dopamine signal. AID 624464, 2012. D(2) dopamine receptor (Homo sapiens), P14416; in the data active means potentiation above about 50%; inconclusive means mostly about 30% to 49%
#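 PathHunter D2 cells, attached overnight at 37 deg C, received compound in DMSO plus dopamine at EC20 (50 nM final) for 90 min at 37 deg C. Beta-arrestin recruitment was read as luminescence after 1 h with detection reagent at ambient temperature.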
# Numbers without * were called inactive; ? = inconclusive; nt = no result shown.
SMILES,D2 ag-1,D2 antag,D2 ag-2,D2 PAM-1,D2 PAM-2
CN1CCN(CCC(=O)Nc2cccc(Br)c2)CC1,-0.9,7.4,0.4,-14.3,-10.5
CCS(=O)(=O)NC(C)C(c1cccs1)N1CCN(c2ccc(F)cc2)CC1 (centres undefined),-1.1,39.7*,1.9,-3.9,-2.5
Cc1ccc(C(=O)NC2CC3CCCC(C2)N3Cc2ccccc2)cc1 (centres undefined),-0.8,3.8,0.7,-29.4,-34.2
N#Cc1cc(NCC2CCCO2)c([N+](=O)[O-])cc1C#N (centres undefined),6.5,-4.2,1.4,3.7,50.1*
COc1ccc(C(=O)Nc2nnc(C)s2)cc1S(=O)(=O)N1CCOCC1,-1.5,17.2,0.1,5.8,-1.3
Cc1ccc(/C=N/Nc2ccc(Cl)c(C(=O)O)c2)s1,5.1,-7.2,-0.6,8.6,51.3*
O=C(C[n+]1ccc(-c2ccccc2)cc1)Nc1ccc([N+](=O)[O-])cc1,-4.9,36.9*,0.8,-18.7,-8.9
COc1ccc(-c2noc(-c3ccccc3C(=O)NCc3ccco3)n2)cc1,-7.6,3.8,0.3,-4.1,-20.1
COc1ccc(CCNS(=O)(=O)c2cc3c4c(c2)CC(=O)N4CCC3)cc1,-2.9,34.7*,-0.1,-4.0,-4.1
Cc1cc(/C=C2\NC(=S)N(C)C2=O)ccc1N1CCCC1,4.8,41.7*,69.3*,-1.8,-5.4
CC1CCN(C(=O)CSc2nc3ccccc3nc2Cc2ccccc2)CC1,nt,nt,-0.8,5.9,nt
Cc1ccc(C2=CC(c3ccccc3F)n3c(nc4ccccc43)N2)cc1C (centres undefined),nt,nt,0.6,9.3,nt
COCCNC(=O)C1(C)CCCN(C(=O)c2ccc3snnc3c2)C1 (centres undefined),-1.4,nt,nt,nt,-3.0
O=S(=O)(Cc1ccccc1)Nn1cnnc1,-0.6,31.4*,0.5,7.0,-3.8
Cc1ccc(NCc2ccccc2O)cc1,0.7,-17.5,0.5,-6.4,-16.4
CN1CCN(S(=O)(=O)c2cc([N+](=O)[O-])ccc2Cl)CC1,4.5,3.3,0.4,1.1,27.9
COc1ccc(N2C(N)=NC(N)=NC2(C)C)cc1,-3.5,-13.4,-1.0,31.3*,-3.6
COc1ccc(NC(=O)/C=C/c2cc(Br)ccc2OC)cc1,-2.1,49.5*,-0.8,-20.8,-43.2
Cc1ccc(-c2nc3scc(CCNS(=O)(=O)c4ccc(Oc5ccccc5)cc4)n3n2)cc1,nt,nt,0.0,6.2,nt
CC1CCCN(CCCNS(=O)(=O)c2cc(Br)cc3c2N(C(=O)C2CC2)CC3)C1 (centres undefined),4.6,nt,nt,nt,-12.9
CCOc1ccccc1NC(=O)C(C)N(c1ccccc1)S(C)(=O)=O (centres undefined),nt,nt,-2.0,-6.5,nt
CCCCN(C)CCNC(=O)c1nn(-c2ccc(OC)cc2)c(=O)c2c1c1ccccc1n2C,-10.4,34.1*,0.1,-17.5,-20.2
CCn1nnnc1NCc1ccc(Cl)cc1,-0.5,46.7*,0.6,13.7,-6.2
CCOC(=O)c1c(S(=O)(=O)NCC(=O)N2CCN(c3cccc(Cl)c3)CC2)c(C)n(C)c1C,nt,nt,0.6,13.5,nt
O=C(c1ccco1)N1CCN(c2c([N+](=O)[O-])nn(-c3ccc(Cl)cc3)[n+]2[O-])CC1,2.6,11.9,0.6,4.2,22.3
SMILES,D2 ag-1,D2 antag,D2 ag-2,D2 PAM-1,D2 PAM-2
COc1cccc(-n2cc(CN(C)Cc3nc(Cc4ccccc4)no3)cn2)c1,-1.8,4.7,10.5,7.0,-3.9
Cc1ccc(Cl)cc1N1CCN(CCCNC(=O)C2COc3ccccc3C2)CC1 (centres undefined),nt,nt,-0.9,-23.4,nt
N#C/C(=C\c1ccc(N2CCCCC2)o1)C(=O)Nc1cccc(Br)c1,-4.0,12.8,95.3*,-6.1,-13.3
Cc1nc2ncccn2c1-c1csc(NCc2ccco2)n1,0.8,1.0,0.3,37.9*,-20.3
O=[N+]([O-])c1ccc(-c2ccc(C=Nc3cccc4ccccc34)o2)cc1,-0.4,-3.7,-0.6,3.7,14.5
CCOc1ccc(NC(=NCc2ccc3c(c2)OCO3)SC2CC(=O)N(c3ccccc3)C2=O)cc1 (centres undefined),-4.4,-8.1,0.7,31.2*,-3.1
COc1cccc(C(=O)NNC(=O)CCN2CCN(c3ccccc3)CC2)c1,11.0,nt,nt,nt,-12.4
Cc1cccc(C)c1OCCN1C(=O)NC(C)(c2ccccc2)C1=O (centres undefined),-5.1,-7.6,1.2,38.8*,-5.7
CSc1ccc(S(=O)(=O)NCC(=O)OCC(=O)NCCc2ccccc2)cc1[N+](=O)[O-],2.4,33.2*,-0.7,13.7,3.0
O=C(O)c1cccnc1Nc1cccc(C(F)(F)F)c1,-0.6,55.6*,-1.4,4.7,17.3
CCOC(=O)c1ccc(NC(=O)CC2C(=O)N(c3ccc(F)cc3)C(=O)N2Cc2cccnc2)cc1 (centres undefined),nt,nt,0.0,2.1,nt
O=C(CC(NCc1cccnc1)C(=O)O)Nc1ccc(F)cc1 (centres undefined),nt,nt,0.8,14.6,nt
CC1=C(C(=O)Nc2ccccc2)C(c2ccc(C(=O)O)cc2)n2nc(SCC(=O)c3ccc(C)cc3)nc2N1 (centres undefined),nt,nt,nt,11.8,nt
COc1ccccc1Cc1nc2ccccc2nc1SCC(=O)N(C)c1ccc(F)cc1,nt,nt,1.4,-12.0,nt
COc1ccc(CCNC(=O)CSc2cn(CCNC(=O)c3ccccc3F)c3ccccc23)cc1OC,nt,nt,-0.8,-4.3,nt
COc1cccc(-c2csc(N3CCN(C(=S)Nc4ccccc4)CC3)n2)c1,1.2,2.0,0.2,-11.8,-12.7
Oc1ccc2ccccc2c1C=Nc1ccccc1-c1nc2ccccc2[nH]1,14.9,41.4*,-0.2,0.5,53.0*
Cn1c(-c2nonc2NC(=O)c2ccc(C(C)(C)C)cc2)nc2ccccc21,nt,44.2*,0.7,2.3,nt
CC(C)CC(=O)Nc1ccc(S(=O)(=O)N2CCCC2)cc1,-5.3,-25.0,-0.8,4.9,-4.6
COc1cc(CNc2cccc(C(=O)O)c2)cc(Br)c1OCC(=O)NC(C)(C)C,-1.2,59.7*,-1.3,9.4,4.4
C/C(=N\NC(=O)c1ccccc1F)c1ccc2c(c1)Nc1ccccc1S2,?,-4.4,0.1,-2.5,87.2*
COc1ccc(CCNC(=O)CSc2ccccc2)cc1OC,-0.8,-13.0,0.7,8.0,2.4
COc1ccc(N2C(=O)CSC23CCCCC3)cc1,-1.5,33.1*,0.2,11.3,-2.5
CCN(CC)S(=O)(=O)c1cccc(NC(=O)COC(=O)c2cc(=O)c3ccccc3o2)c1,-1.1,-4.7,1.0,30.7*,-13.7
